The source of these data is PubChem BioAssay AID624141 (Broad Institute, 2012).

The whole screen tested about 17,000 compounds, of which about 260 (1.5%) were called active.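 The calls were made as follows: active = spot fluorescence over background with P-value below 7% in all four replicate spots, showing protein binding; inactive = the rest.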 The entries come from a sample that favours actives as a whole.

The target of the assay is Myc proto-oncogene protein (Homo sapiens) (UniProt P01106). The assay can be described thus: binders of human c-Myc, primary screen, biochemical, small molecule microarray, anti-His fluorescence (AID 624141). The settings on record: His-c-Myc binding.
Sequence of Myc proto-oncogene protein (Homo sapiens) (P01106 whole entry, looked up): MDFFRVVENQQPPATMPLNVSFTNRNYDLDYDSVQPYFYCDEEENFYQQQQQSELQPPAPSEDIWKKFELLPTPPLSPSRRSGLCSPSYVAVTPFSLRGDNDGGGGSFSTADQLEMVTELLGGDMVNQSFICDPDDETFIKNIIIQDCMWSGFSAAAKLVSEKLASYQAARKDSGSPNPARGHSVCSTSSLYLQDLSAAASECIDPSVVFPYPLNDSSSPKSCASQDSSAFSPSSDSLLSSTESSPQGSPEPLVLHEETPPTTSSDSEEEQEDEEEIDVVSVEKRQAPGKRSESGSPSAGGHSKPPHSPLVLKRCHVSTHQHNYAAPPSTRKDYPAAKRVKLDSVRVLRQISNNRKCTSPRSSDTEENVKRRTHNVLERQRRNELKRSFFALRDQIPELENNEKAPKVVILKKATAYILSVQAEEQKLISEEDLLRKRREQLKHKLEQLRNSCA
`C[C@H](CO)N1C[C@H](C)[C@@H](CN(C)Cc2ccccc2)Oc2c(NC(=O)C3CCOCC3)cccc2C1=O`: the compound was classed as inactive. Consider `C[C@H]1CN([C@@H](C)CO)C(=O)CCCn2cc(nn2)CO[C@@H]1CN(C)S(=O)(=O)c1cccs1`, for which the compound was classed as inactive. The result for `CS(=O)(=O)N(CC(=O)Nc1ccc(C(N)=O)cc1)c1cccc(C(F)(F)F)c1` reads “inactive”; that for `Cc1noc(C)c1S(=O)(=O)Nc1ccc2c(c1)C(=O)N([C@H](C)CO)C[C@@H](C)[C@@H](CN(C)Cc1ccccc1)OCCCC[C@@H](C)O2`, “inactive”.

For `CC(C)NC(=O)Nc1ccc2c(c1)C(=O)N([C@@H](C)CO)C[C@@H](C)[C@H](CN(C)C(=O)Cc1ccccc1)OCCCC[C@H](C)O2`, the result was inactive. For the compound `C[C@@H]1CN([C@H](C)CO)C(=O)CCCn2nncc2CO[C@@H]1CN(C)Cc1ccc2c(c1)OCCN2C`, the compound was called inactive. As to `C[C@@H]1CCCCO[C@@H](CN(C)Cc2ccc(C(=O)O)cc2)[C@H](C)CN([C@@H](C)CO)C(=O)c2cc(NC(=O)C3CCCCC3)ccc2O1`, the compound was classed as inactive. As to `COc1ccc(NC(=O)N(C)C[C@@H]2OCCCC[C@H](C)Oc3ccc(NC(=O)c4ccccc4)cc3C(=O)N([C@H](C)CO)C[C@H]2C)cc1`, the compound was classed as inactive. The result for `CCO[C@H]1OC(C(=O)O)=C[C@@H](C2CCCCC2)[C@@H]1CCCO` reads “inactive”; that for `COc1ccccc1NC(=O)CNC(=O)c1ccc(C)cc1`, “inactive”.

`Cc1cc(C)c2nc(-c3cccnc3)cc(C(=O)Nc3sc(Cc4ccccc4)cc3C(N)=O)c2c1`: the compound was called inactive. The result for `C[C@H](CO)N1C[C@H](C)[C@@H](CN(C)C)Oc2c(NC(=O)Nc3ccc(F)cc3)cccc2C1=O` reads “inactive”; that for `Cc1noc(C)c1S(=O)(=O)Nc1cccc2c1O[C@@H](CN(C)S(=O)(=O)c1cn(C)cn1)[C@@H](C)CN([C@H](C)CO)C2=O`, “inactive”. The result for `COC(=O)C(CC#Cc1ccc2c(c1)[C@]1(C(=O)N2)[C@H](c2ccccc2OCCO)N2[C@H](c3ccccc3)[C@H](c3ccccc3)OC(=O)[C@H]2[C@@H]1C(N)=O)C(=O)OC` reads “inactive”; that for `CN(C)CC/C=C1\c2ccccc2CSc2ccccc21`, “inactive”. The value for `COc1cccc(NC(=O)c2cc([N+](=O)[O-])ccc2NC(=O)CN2CCCCCC2)c1` was “inactive”; that for `C[C@@H]1CCCCO[C@@H](CN(C)Cc2ccc(C(=O)O)cc2)[C@H](C)CN([C@H](C)CO)C(=O)c2cc(NC(=O)Nc3ccc(F)cc3)ccc2O1` was “inactive”. Regarding `Cc1cc(C)nc(SC2CCCCC2NS(=O)(=O)c2ccc(Cl)cc2)n1` (configuration not stated), the compound was called inactive. The value for `C/C=C(\C)C(=O)O[C@H]1C=CC(=O)O[C@H]1/C=C/[C@H](O)[C@H](C)O` was “inactive”; that for `C[C@H](CO)N1C[C@H](C)[C@H](CN(C)C)Oc2ccc(NC(=O)Nc3ccc(F)cc3)cc2CC1=O` was “inactive”.

As for `CNC[C@@H]1Oc2c(NC(=O)Nc3ccccc3)cccc2C(=O)N([C@@H](C)CO)C[C@@H]1C`, the result was inactive. Turning to `COc1ccc(S(=O)(=O)N(C)C[C@H]2Oc3c(NS(=O)(=O)c4cccs4)cccc3C(=O)N([C@H](C)CO)C[C@@H]2C)cc1`, the call was inactive. For the compound `CC(C)C[C@](O)(C(=O)OCc1ccc(O[C@@H]2O[C@H](CO)[C@@H](O)[C@H](O)[C@H]2O)cc1)[C@H](O)C(=O)OCc1ccc(O[C@@H]2O[C@H](CO)[C@@H](O)[C@H](O)[C@H]2O)cc1`, the call was inactive. The value for `C[C@H]1CN([C@@H](C)CO)C(=O)c2cc(NC(=O)Cn3cnnn3)ccc2O[C@@H]1CN(C)S(=O)(=O)c1cccs1` was “inactive”; that for `Cc1ccc(OCC(=O)Nc2cc(-c3nc4cc(C)c(C)cc4o3)ccc2C)cc1` was “inactive”; that for `CCn1c2ccccc2c2nnc(SCC(=O)O)nc21` was “inactive”. The result for `NC(=O)NCC#Cc1ccc2c(c1)[C@]1(C(=O)N2)[C@H](C(=O)Nc2nc3ccccc3s2)[C@H]2C(=O)O[C@H](c3ccccc3)[C@H](c3ccccc3)N2[C@@H]1c1ccc(OCCO)cc1` reads “inactive”; that for `Cc1cc2c(=O)n(C)c(SCC(=O)c3cc4ccccc4o3)nc2s1`, “inactive”. The result for `C[C@@H]1CCCCO[C@@H](CN(C)C(=O)Nc2ccccc2)[C@@H](C)CN([C@H](C)CO)C(=O)c2cc(NC(=O)Nc3ccc(F)cc3)ccc2O1` reads “inactive”; that for `COc1ccc(S(=O)(=O)Nc2cccc3c2O[C@H](CN(C)Cc2ccc4c(c2)OCO4)[C@H](C)CN([C@@H](C)CO)C3=O)cc1`, “inactive”.

Turning to `COc1ccc(S(=O)(=O)N(C)C[C@@H]2Oc3ccc(NC(=O)Nc4cccc5ccccc45)cc3C(=O)N([C@H](C)CO)C[C@H]2C)cc1`, the compound was classed as inactive.

Consider `C[C@H](CO)N1C[C@H](C)[C@H](CN(C)CC2CC2)Oc2ccc(NC(=O)c3ccncc3)cc2C1=O`, for which the compound was called inactive.

Regarding `C[C@H](CO)N1C[C@H](C)[C@H](CN(C)C(=O)CCC(F)(F)F)OCCCC[C@H](C)Oc2ccc(NS(C)(=O)=O)cc2C1=O`, the outcome was active. The result for `O=C(CN1CCOCC1)Nc1ccc(S(=O)(=O)N2CCCC2)cc1` reads “inactive”.

For `Cc1ccc(C(=O)CSc2nsc3sc(C(=O)c4ccc(C)cc4)c(N)c23)cc1`, the compound was classed as inactive. The result for `C[C@@H]1CN([C@H](C)CO)C(=O)CCCn2cc(nn2)CO[C@@H]1CN(C)C(=O)Nc1ccc(-c2cccs2)cc1` reads “inactive”; that for `C[C@@H]1CCCCO[C@H](CN(C)C(=O)Nc2ccccc2)[C@H](C)CN([C@H](C)CO)C(=O)c2cc(NC(=O)Nc3ccccc3)ccc2O1`, “inactive”; that for `CNC[C@@H]1Oc2ccc(NC(=O)CCC(F)(F)F)cc2C(=O)N([C@@H](C)CO)C[C@@H]1C`, “inactive”. The result for `Cc1noc(C)c1S(=O)(=O)Nc1ccc2c(c1)C(=O)N([C@@H](C)CO)C[C@@H](C)[C@H](CN(C)C(=O)NC(C)C)OCCCC[C@@H](C)O2` reads “active”; that for `CCc1ccc2c(c1)c1nc3ccccc3nc1n2CC(=O)OC`, “active”; that for `OC1(c2ccc3c(c2)OCO3)OCC2C(c3ccc4c(c3)OCO4)OCC21O` (configuration not stated), “inactive”. The result for `O=c1c2ccccc2[nH]c(=S)n1CCN1CCC(=C(c2ccc(F)cc2)c2ccc(F)cc2)CC1` reads “active”.

As for `C[C@@H]1CCCCO[C@H](CN(C)C(=O)Cc2ccccc2)[C@H](C)CN([C@H](C)CO)C(=O)c2cc(NS(=O)(=O)c3cn(C)cn3)ccc2O1`, the call was inactive.

As for `CCCCc1nn(-c2ccccc2C(F)(F)F)c(=O)n1Cc1ccc(-c2ccccc2S(=O)(=O)NC(=O)c2sccc2C)cc1`, the result was active. For the compound `C[C@@H]1CCCCO[C@@H](CN(C)C(=O)Cc2ccccc2)[C@H](C)CN([C@@H](C)CO)C(=O)c2cc(NC(=O)Nc3ccc(F)cc3)ccc2O1`, the call was active. The value for `CC1=CCC(C(C)(C)O[C@@H]2O[C@H](COC(=O)c3cc(O)c(O)c(O)c3)[C@@H](O)[C@H](O)[C@H]2O)CC1` (some centres not stated) was “inactive”; that for `C[C@@H]1CN([C@@H](C)CO)C(=O)c2cc(NS(C)(=O)=O)ccc2O[C@@H](C)CCCCO[C@@H]1CN(C)C(=O)c1ccccc1` was “inactive”; that for `Cc1cc(OCC(=O)Nc2ccccc2C(N)=O)cc(C)c1Br` was “inactive”. The value for `Cc1cc2nc(-c3ccc(NC(=O)COc4ccccc4[N+](=O)[O-])cc3)oc2cc1C` was “inactive”. On to `C[C@H]1CN([C@@H](C)CO)C(=O)c2cc(NC(=O)Cn3cnnn3)ccc2O[C@H]1CN(C)C(=O)NC1CCCCC1`, for which the compound was classed as inactive. The value for `O=C1O[C@@H](c2ccccc2)[C@@H](c2ccccc2)N2[C@@H](c3ccccc3OCCO)[C@]3(C(=O)Nc4ccccc43)[C@@H](C(=O)N3CCCCCCC3)[C@H]12` was “active”; that for `COCCOC(=O)N1C(=O)[C@@]2(c3cc(C#CCNC(N)=O)ccc31)[C@H](C(=O)N1CCN(c3ncccn3)CC1)[C@H]1C(=O)O[C@H](c3ccccc3)[C@H](c3ccccc3)N1[C@@H]2c1ccccc1OCCO` was “inactive”; that for `C[C@@H]1CN([C@H](C)CO)C(=O)c2cccc(NC(=O)Nc3ccccc3)c2O[C@@H]1CN(C)C(=O)NC1CCCCC1` was “inactive”. Consider `C[C@@H]1CCCCO[C@H](CN(C)C(=O)CCC(F)(F)F)[C@@H](C)CN([C@@H](C)CO)C(=O)c2cc(NC(=O)c3ccncc3)ccc2O1`, for which the result was inactive. The value for `C[C@H](CO)N1C[C@H](C)[C@H](CN(C)Cc2ccc(C(=O)O)cc2)Oc2ccc(NC(=O)NC3CCCCC3)cc2C1=O` was “inactive”. The result for `C[C@H]1CN([C@@H](C)CO)C(=O)c2cc(N(C)C)ccc2O[C@@H]1CN(C)C(=O)Nc1ccc2c(c1)OCO2` reads “inactive”; that for `CCOC(=O)c1ccc(COC(=O)c2cc(=O)[nH]c3ccccc23)o1`, “inactive”.
